# Data published in PubChem BioAssay (Tox21).
# Where “and” joins values, the source holds several entries; their conditions need not be identical. Equal entries are not always repeated. Results filed as inconclusive are left out. More than one record can exist for a structure, and the calls need not agree. Calls of active or inactive are those of the source. Calls follow the shape of the dose curve; as a rule, active = well fitted cell-killing curve with a large enough effect in the repeat runs; inconclusive = weak or mixed curves, or effect the other way; inactive = flat fitted curve, though single readings scatter.
# Assay: Nuclear factor erythroid 2-related factor 2/antioxidant responsive element (Nrf2/ARE) small molecule agonists: qHTS cell viability counter screen in human keratinocytes (AID 1919968); also: nearly all actives have a fitted effect of over 55% in size
# Settings: KeratinoSens HaCaT ARE cells viability, CellTiter-Fluor, 24 h; series mostly up to 92.4 µM; activity change, negative = cytotoxicity: at the top concentration
# From the text: U.S. Tox21 Program National Center for Advancing Translational Sciences [NCATS] Division of Preclinical Innovation [DPI] U.S. Environmental Protection Agency [EPA] National Institutes of Environmental Health Sciences [NIEHS] National Toxicology Program [NTP] U.S. Food and Drug Administration [FDA] Tox21 Assay Overview: Oxidative stress has been implicated in the pathogenesis of a variety of diseases ranging from cancer to neurodegeneration. The antioxidant response element (ARE) signaling pathway plays an important role in the amelioration of oxidative stress. The KeratinoSens (Givaudan, Switzerland) is an in vitro test method which quantifies luciferase induction as a measure of activation of Keap1-Nrf2-antioxidationt/electrophile response element (ARE) dependant pathway in HaCaT human keratinocytes stably transfected with a selectable plasmid. The KeratinoSens assay is a cell-based assay with a reporter cell line to detect potential skin sensitizers by their ability to induce the Nrf2/ARE-response. The activation of the report gene under culture conditions can be detected by ONE-Glo Luciferase Assay System (Promega, Madison, WI). This cell line has been used to screen the Tox21 10K compound library to identify agonists that induce oxidative stress. The cytotoxicity of the Tox21 compound library against the KS-ARE cell line was tested in parallel by measuring the cell viability using CellTiter- Fluor assay system (Promega, Madison, WI) in the same wells.
# Tox21 Assay Protocol Summary: HaCaT derived cell line KeratinoSens were dispensed at 1,500 cells/5uL/well in 1536-well white wall/solid bottom plates using a Multidrop Combi (ThermoFisher Scientific, Waltham, MA) dispenser. After the assay plates were incubated at 37 C/5% CO2 for 5 h, 23 nL of compounds dissolved in DMSO, positive controls or DMSO only was transferred to the assay plate by a pintool workstation (Kalypsys, San Diego, CA). The plates were incubated at 37 C/5% CO2 for 23 h, followed by addition of 1uL/well of CellTiter-Fluor reagent into the assay plates using a Flying Reagent Dispenser (Aurora Discovery, San Diego, CA) for cell viability readout that measures cytotoxicity. After 1 h incubation at 37 C/5% CO2 the fluorescence intensity was measured using a ViewLux (PerkinElmer, Shelton, CT) plate reader.
# % is scaled to controls: 0 for no effect and ±100 for the full control effect; potency is read from the fitted curve at half-maximal effect.
Compound,"activity change, negative = cytotoxicity",Potency
COc1ccc2c(c1OC)C(=O)O[C@@H]2[C@H]1c2cc3c(cc2CCN1C)OCO3,-2.76% (inactive),–
ClC1=C(Cl)C2(Cl)C3C(Cl)C(Cl)CC3C1(Cl)C2(Cl)Cl (stereo not given),–,30.5 µM (active) and 43.3 µM (active)
O=c1[nH]c2ccccc2c(=O)o1,–,inactive
CCN(CC)C(=O)/C(Cl)=C(\C)OP(=O)(OC)OC,–,inactive
c1ccc2c(c1)sc1ccccc12,–,inactive
CC(C)OC(=O)Cc1ccccc1,1.24% (inactive),–
C[C@H]1O[C@H](OC2[C@@H](O)[C@@H](O)C(O)[C@H](O)[C@H]2O)[C@@H](N)C[C@@H]1N=C(N)C(=O)O (stereo not given in full),1.21% (inactive),–
Nc1cccc2ccccc12,–,inactive
O=[N+]([O-])O[C@H]1CO[C@H]2[C@@H]1OC[C@H]2O[N+](=O)[O-],-1.24% [at 42.5 µM] (inactive),–
CCOP(=S)(OCC)Oc1nc(Cl)c(Cl)cc1Cl,–,inactive
Clc1ccc(C(c2ccc(Cl)cc2)C(Cl)Cl)cc1,–,27.8 µM (active)
FC(F)(F)c1ccc(Cl)cc1,–,inactive
CCCCCON=O,5.1% (inactive),–
CCCC1COC(Cn2cncn2)(c2ccc(Cl)cc2Cl)O1 (stereo not given),–,inactive
CCCCOC(=O)CCC(=O)OCCCC,0.118% (inactive),–
Clc1cccc(C(Cl)(Cl)Cl)n1,–,inactive
CCCC1CCCCN1 (stereo not given),-0.528% [at 42.5 µM] (inactive),–
O=P(OCC(Br)CBr)(OCC(Br)CBr)OCC(Br)CBr (stereo not given),–,inactive
CN(C)N,2.14% (inactive),–
CC(=[OH+])/C=C(/C)[O-].CC(=[OH+])/C=C(\C)[O-].CC(=[OH+])/C=C(\C)[O-].[Fe],1.52% (inactive),–

Compound,"activity change, negative = cytotoxicity",Potency
CC1(C)[C@H](C(=O)O[C@H](C#N)c2cccc(Oc3ccccc3)c2)[C@@H]1C=C(Br)Br,9.64% (inactive),–
CCc1cccc(C)c1N(C(=O)CCl)C(C)COC (stereo not given),–,inactive
CC(C)N1C(=O)c2ccccc2NS1(=O)=O,–,inactive
O=C(Cl)C(Cl)Cl,6.89% (inactive),–
c1ccoc1,0.945% (inactive),–
C/C=C/CC#N,0.0863% (inactive),–
O=Cc1ccccc1,4.77% (inactive),–
CN(N=O)C(N)=O,-1.01% (inactive),–
CCCCON=O,0.0961% (inactive),–
COc1ccc(O)c(C(C)(C)C)c1,–,inactive
CC(C)(C#N)N=NC(C)(C)C#N,–,inactive
CN(C)C(=O)Nc1ccc(Cl)cc1,–,inactive
O=C(CCl)c1ccc(Cl)cc1Cl,–,inactive and 11.9 µM (active)
CC(C)(OOC(C)(C)c1ccccc1)c1ccccc1,20.3% (inactive),–
CC(O)CCO (stereo not given),–,inactive
CCCCN(CCCCO)N=O,7.65% (inactive),–
Cc1ccc(N)c(C)c1,–,inactive
[O-][Cl+]O,-6.3% (inactive),–
O=P(Oc1ccccc1)(Oc1ccccc1)Oc1ccccc1,–,inactive
CCCCN(CC)C(=O)SCCC,–,inactive
